According to PubChem BioAssay (Tox21):
Inconclusive results are not listed. A call without a number means that no potency is given here. Values without a mark were called inactive. Activity calls are given as the source filed them. The call rests on the fitted dose curve; in most records, active means well fitted inhibition curve with a large enough effect in the repeat runs; inconclusive means weak or mixed curves; inactive means flat fitted curve, though single readings scatter.

biological target: Voltage-gated inwardly rectifying potassium channel KCNH2 (Homo sapiens) (UniProt Q12809); experiment: Human Ether-a-go-go-Related Gene (hERG) channel small molecule antagonists: fluorescence cell-based qHTS assay (AID 1671200); settings: hERG-U2OS cells, FluxOR thallium flux fluorescence; series mostly up to 76.8 µM; further: nearly all actives have a fitted effect of over 50% in size
Sequence (Q12809 whole entry, looked up): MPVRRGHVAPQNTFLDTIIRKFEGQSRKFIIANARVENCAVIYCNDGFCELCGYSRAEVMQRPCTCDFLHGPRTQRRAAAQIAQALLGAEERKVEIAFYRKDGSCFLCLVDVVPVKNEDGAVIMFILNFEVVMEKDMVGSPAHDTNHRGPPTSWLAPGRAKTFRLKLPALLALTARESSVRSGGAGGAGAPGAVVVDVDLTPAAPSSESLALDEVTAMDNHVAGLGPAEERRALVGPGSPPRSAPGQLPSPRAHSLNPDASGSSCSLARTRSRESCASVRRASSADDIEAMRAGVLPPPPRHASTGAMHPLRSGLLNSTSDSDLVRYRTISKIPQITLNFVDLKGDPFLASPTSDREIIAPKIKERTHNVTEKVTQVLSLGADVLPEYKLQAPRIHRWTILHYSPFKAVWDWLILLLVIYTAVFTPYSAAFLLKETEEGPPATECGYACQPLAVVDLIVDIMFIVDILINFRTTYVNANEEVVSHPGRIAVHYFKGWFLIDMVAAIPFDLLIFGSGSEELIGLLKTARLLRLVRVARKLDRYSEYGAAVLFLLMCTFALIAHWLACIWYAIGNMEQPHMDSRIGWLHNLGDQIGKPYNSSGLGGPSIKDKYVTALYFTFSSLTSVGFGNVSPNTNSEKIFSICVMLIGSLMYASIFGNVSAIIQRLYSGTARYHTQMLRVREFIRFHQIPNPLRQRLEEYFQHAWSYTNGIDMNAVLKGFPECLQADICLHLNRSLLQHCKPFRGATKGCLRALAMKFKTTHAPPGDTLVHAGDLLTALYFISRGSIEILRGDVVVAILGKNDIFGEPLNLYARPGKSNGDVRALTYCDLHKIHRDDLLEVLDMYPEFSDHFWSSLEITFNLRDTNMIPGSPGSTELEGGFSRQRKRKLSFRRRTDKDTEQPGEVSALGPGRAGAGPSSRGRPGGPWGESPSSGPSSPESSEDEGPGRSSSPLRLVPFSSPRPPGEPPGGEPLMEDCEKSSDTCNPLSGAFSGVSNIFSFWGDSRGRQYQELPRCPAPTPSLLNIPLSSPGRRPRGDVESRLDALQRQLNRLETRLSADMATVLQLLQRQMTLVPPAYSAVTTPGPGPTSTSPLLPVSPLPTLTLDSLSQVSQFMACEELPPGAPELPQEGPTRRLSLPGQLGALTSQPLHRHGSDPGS
Source text: National Center for Advancing Translational Sciences [NCATS]
U.S. Environmental Protection Agency [EPA]
National Institutes of Environmental Health Sciences [NIEHS]
National Toxicology Program [NTP]
U.S. Food and Drug Administration [FDA]
Mutations in the hERG channel cause Long QT (LQT) syndrome. LQT syndrome is a cardiac disorder which can cause ventricle arrhythmia and sudden death. Additionally, compounds which block the hERG channel can cause acquired LQT syndrome. Several FDA approved drugs have been removed from the market due to their hERG blocking activity. A cell-based hERG channel inhibition assay can be used to screen chemical compounds that inhibit hERG channel. This assay measures hERG channel activity using thallium ions as surrogate ions to measure potassium into the cells.
Tox21 Assay Protocol Summary:
hERG-U2OS cells were resuspended in culture medium and dispensed into 1536-well, black wall/clear-bottom plates at 1000cells/well/3uL using a Multidrop Combi dispenser (Thermo Fisher, Waltham, MA). After plates were incubated at 37 C overnight, 3 uL of Loading Buffer provided by FluxOR II Potassium Ion Channel Assay kit (Thermo, Carlsbad, CA) was added to each well. The assay plates were then incubated at room temperature in the dark for 1h. […] After the assay plates were incubated at room temperature for 10 min, 1 uL of Stimulus Buffer provided by FluxOR II Potassium Ion Channel Assay kit was added into each well and fluorescence intensity (480nm excitation/540nm emission) was continuously measured for 2 min at 1 second intervals using a Functional Drug Screening System (FDSS) 7000EX kinetic plate reader (Hamamatsu, Japan).
Potency means the concentration at half of the fitted maximal effect.

SMILES | Potency | activity change, negative = inhibition
CC(C)c1ccc(C#N)cc1 | inactive | –
CC1=CC[C@@H]2C[C@H]1C2(C)C | – | -0.97% [at 15.8 µM]
CCC1CCC(CCC(=O)O)C1 (stereo not given) | inactive | –
COC(=O)C1=C(C)NC(C)=C(C(=O)OC(C)(C)CN(C)CCC(c2ccccc2)c2ccccc2)C1c1cccc([N+](=O)[O-])c1 (stereo not given) | 2390 nM (active) | –
CC1=CC[C@@]23C[C@@H]1C(C)(C)[C@@H]2CC[C@H]3C | inactive | –
ClC1=C(Cl)C1(Cl)Cl | inactive | –
CCc1ccc(C)cc1 | inactive | –
BrC(Br)C(Br)Br | inactive | –
COc1ccc2nc(S(=O)Cc3ncc(C)c(OC)c3C)[nH]c2c1 (stereo not given) | inactive | –
c1ccc(CCCc2ccncc2)cc1 | inactive | –
CC(=O)OCC1=C(C(=O)O)N2C(=O)[C@@H](NC(=O)CSc3ccncc3)[C@H]2SC1 | inactive | –
COc1cc(NS(=O)(=O)c2ccc(N)cc2)nc(C)n1 | inactive | –
O=C(O)c1cccc(C[C@@H]2COc3ccc(OCc4nc5cc(F)ccc5s4)cc3[C@@H]2O)c1 | inactive | –
CC1CCc2nccnc21 (stereo not given) | inactive | –
O=C(O)c1cccc(Oc2ccccc2)c1 | inactive | –
CCC(C)(C)C(=O)O | inactive | –
CN1CCCN(C(c2ccccc2)c2ccc(Cl)cc2)CC1 (stereo not given) | 1900 nM (active) | –
CCC(CO)(CO)[N+](=O)[O-] | inactive | –
O=C1c2ccccc2C(=O)c2c(O)ccc(O)c21 | inactive | –
CCCCCC | inactive | –

SMILES | Potency | activity change, negative = inhibition
CC(C)COC(=O)c1ccc(O)cc1 | inactive | –
COc1cc(C(C)=O)ccc1OCCCN1CCC(c2noc3cc(F)ccc23)CC1 | 1070 nM (active) | –
CCN(Cc1cccc(S(=O)(=O)O)c1)c1ccc(C(=C2C=CC(=[N+](CC)Cc3cccc(S(=O)(=O)O)c3)C=C2)c2ccccc2S(=O)(=O)[O-])cc1 | inactive | –
O=C(NC(Cc1cc(=O)[nH]c2ccccc12)C(=O)O)c1ccc(Cl)cc1 (stereo not given) | inactive | –
CCCCCCC(O)CCCCCCCCCCC(=O)OC (stereo not given) | inactive | –
CC1C(C)(C)C2=C(C(=O)CCC2)C1(C)C (stereo not given) | inactive | –
Nc1c(Cl)cc(Cl)cc1[N+](=O)[O-] | inactive | –
CCCCCCCCCCCCCCCCCC(=O)OCC(CC)CCCC (stereo not given) | inactive | –
CNCc1ccc(NC(=O)c2c[nH]c3c2C(=O)CCC3)cc1 | inactive | –
CCCOC(=O)c1c(Cl)c(Cl)c(Cl)c(Cl)c1C(=O)OCCC | inactive | –
CC(C)(C)C(O)/C=C/c1ccc2c(c1)OCO2 (stereo not given) | inactive | –
C=CC(=O)O | inactive | –
C=CC(=O)NC(C)C | inactive | –
COC(OC)OC | inactive | –
CC(C)c1ccc(C(=O)N=C(N)N)cc1S(C)(=O)=O | inactive | –
CCO[Si](C)(CCCOCC1CO1)OCC (stereo not given) | inactive | –
CC(C)C1CCC(C(=O)N[C@H](Cc2ccccc2)C(=O)O)CC1 (stereo not given in full) | inactive | –
CC1CCCO1 (stereo not given) | inactive | –
CC(=O)Oc1cccc(O)c1 | inactive | –
COc1cc(NC(C)CCCN)c2ncccc2c1 (stereo not given) | inactive | –
